Shown are actives, neighbours in structure and some others; about 1.1% of the full set was active somewhere.
HER2 expr 66K = lowers expression of human Her2 kinase | P04626 | SKBR-3 HER2 protein level, AlphaScreen, 18-24 h; stronger effect = lower value | HER2 level % of control, % at 10 µM | hit rate 0.69% among 65,000 | AID 645;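 active = HER2 level under 5% of the carrier-only control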;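 note: 100% = DMSO carrier and 0% = 500 nM PU-H71 HSP90 inhibitor; lower value means stronger loss of Her2 protein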
Hsp90 inh = displaces geldanamycin probe from tumor Hsp90 | inhibition, % at 30 µM | hit rate 0.35% among 64,000 | P07900 | NCI-N417 lysate Hsp90, Cy3B-geldanamycin FP displacement;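 active = inhibition above 50%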;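 note: 0% = tracer plus lysate wells and 100% = tracer alone without lysate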
HePTP inhibitor = inhibitors of human HePTP phosphatase | inhibition, % at 20 µM | recombinant HePTP phosphatase activity, OD absorbance | hit rate 0.64% among 110,000 | AID 521; in the data active = inhibition above about 50%;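 note: plate controls were vehicle for no effect and reference inhibitor for full effect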
MT1-MMP txn act = activates MT1-MMP transcription | activation factor at 10 µM | AID 750 | hit rate 0.16% among 86,000 | HT1080 MT1-MMP promoter luciferase reporter, luminescence, overnight; stronger effect = higher value;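 active = activation factor of at least 2 for MT1-MMP transcription at 10 µM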
TNAP act mid DEA = activates human TNAP at intermediate phosphate acceptor concentration | activation factor at 20 µM | purified TNAP, CDP-star luminescence, 100 mM DEA, 30 min; stronger effect = higher value; scale: 0 levamisole-inhibited, 1 vehicle-only enzyme | AID 813 | 64,000 tested, under 10 active | P05186;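 active = activation factor of at least 2 at 20 µM, relative to controls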
Target sequence (P05186 whole entry, looked up): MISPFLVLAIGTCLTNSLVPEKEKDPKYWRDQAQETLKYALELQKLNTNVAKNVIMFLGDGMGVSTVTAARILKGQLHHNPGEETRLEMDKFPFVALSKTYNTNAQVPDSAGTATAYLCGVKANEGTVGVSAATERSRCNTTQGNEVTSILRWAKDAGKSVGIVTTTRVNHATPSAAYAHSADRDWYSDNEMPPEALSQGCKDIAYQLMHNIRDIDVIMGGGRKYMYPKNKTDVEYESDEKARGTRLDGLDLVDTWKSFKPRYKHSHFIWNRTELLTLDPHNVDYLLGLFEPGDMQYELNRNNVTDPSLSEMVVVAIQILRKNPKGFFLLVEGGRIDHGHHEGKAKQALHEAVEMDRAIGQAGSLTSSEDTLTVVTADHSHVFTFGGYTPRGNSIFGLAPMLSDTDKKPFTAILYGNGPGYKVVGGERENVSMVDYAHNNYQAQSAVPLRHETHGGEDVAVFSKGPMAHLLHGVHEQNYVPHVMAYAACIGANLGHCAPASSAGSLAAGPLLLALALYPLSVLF
Ec RNAP inh = blocks E. coli RNA polymerase transcription | P0A8V2 | fluorescence transcription assay | inhibition, %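 (tested at 10 µM)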 | hit rate 0.2% among 62,000 | AID 559; in the data active = inhibition above about 20%;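 note: 0% = enzyme without compound and 100% = no enzyme blank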
The depositor's hits bear a star; . = not tested or not shown.

SMILES	HER2 expr 66K	Hsp90 inh	HePTP inhibitor	MT1-MMP txn act	TNAP act mid DEA	Ec RNAP inh
O=C(OC1CCCCC1)c1ccc2c(c1)C1C=CCC1C(C(=O)O)N2 (stereo unspecified)	92.9	-6.2	.	.	0.9	-6.2
CC(=O)Nc1ccc2c(c1)C1C=CCC1C(c1ccccc1F)N2 (stereo unspecified)	.	.	2.0	.	.	.
C=CS(=O)(=O)c1ccc(Oc2ccc(S(=O)(=O)C=C)cc2)cc1	-21.8*	-3.2	7.4	0	0.9	5.2
Cn1nnnc1Sc1ncnc2scc(-c3ccccc3)c12	0.6*	-6.1	-0.8	1	1	0.5
C/C(=N\NC(=O)c1ccccc1O)c1ccncc1	.	.	-14.6	.	.	.
O=C1N(O)C2(C=CCCC2)/C(=N\O)C12CCCCC2 (stereo unspecified)	81.0	-1.2	0.3	1.1	1	33.5*
CC(C)c1nnc(NC(=O)c2ccccc2)s1	.	.	6.8	.	.	.
N#Cc1c(-c2ccc(Br)cc2)cc(-c2ccco2)c(C#N)c1N	.	.	100.7*	.	.	.
Cc1cc(C(=O)Nc2ccccc2C(=O)O)ccc1NC(=O)C(C)(C)C	.	.	7.1	.	.	.
CCCCCOC(=O)C1=C(C)NC(=S)NC1c1ccccc1 (stereo unspecified)	.	.	62.9*	.	.	.
O=C(N/N=C/c1ccc([N+](=O)[O-])o1)c1ccc(O)cc1	.	.	102.0*	.	.	.
Oc1ccc(-c2onc(C(F)(F)F)c2-c2cscn2)c(O)c1	62.9	64.6*	2.2	1	0.9	3.0
CCCn1c(SCC(=O)Nc2cccc(C)n2)nnc1-c1ccco1	-22.9*	-1.3	7.4	1.2	1	10.8
Oc1c(Br)cc2oc3c(c2c1/C=N/c1ncn[nH]1)CCCC3	.	.	3.5	.	.	.
CN(C)Cc1c(O)c[n+]([O-])c2ccccc12	.	.	102.9*	.	.	.
O=C1NC(=O)c2c1cc1ccccc1c2-c1ccccc1	.	.	6.0	.	.	.
CC(C)CN1C(=O)NC(NC(=O)c2ccco2)(C(F)(F)F)C1=O (stereo unspecified)	81.9	94.3*	8.5	1	1.1	1.9
O=C(Nc1nccs1)C1C2/C=C\CCCCC21 (stereo unspecified)	-27.8*	-6.3	-8.3	1.2	0.9	-6.9
CCN(CC(O)Cn1c2ccccc2c2ccccc21)S(=O)(=O)c1ccc(F)cc1 (stereo unspecified)	.	.	.	1.2	.	.
CC1=NN(c2cccc(C(=O)O)c2)C(=O)/C1=C\c1ccc(-c2ccc([N+](=O)[O-])cc2)o1	.	.	6.2	.	.	.
O=[N+]([O-])c1ccc(C=Nc2ccc(Br)cn2)o1	.	.	-3.5	.	.	.
Cn1nnnc1Sc1ncnc2scc(-c3ccc(F)cc3)c12	-10.9*	-6.2	9.3	0.9	0.9	3.5
Cc1ccc(NC(=O)COc2ccc(Br)c(C)c2)c([N+](=O)[O-])c1	.	.	-8.5	.	.	.
Cc1nc(-c2c(C(F)(F)F)noc2-c2ccc(O)cc2O)cs1	.	.	.	1	.	.
N#Cc1c(/N=C/c2cc(Br)cs2)sc2c1CCC2	.	.	.	2.2*	.	.
SMILES	HER2 expr 66K	Hsp90 inh	HePTP inhibitor	MT1-MMP txn act	TNAP act mid DEA	Ec RNAP inh
O=[N+]([O-])c1cccc(S(=O)(=O)NCc2cccnc2)c1	.	.	-0.3	.	.	.
O=c1cc(-c2ccc([N+](=O)[O-])cc2)nc2cc(-c3cccc(Cl)c3)[nH]n12	.	.	78.4*	.	.	.
O=C(NC(=S)Nc1ccc(Cc2ccncc2)cc1)c1ccc(Cl)cc1	.	.	4.6	.	.	.
CC1=NN(c2cccc(C(=O)O)c2)C(=O)/C1=C\c1ccc(-c2cc([N+](=O)[O-])ccc2C)o1	.	.	55.7*	.	.	.
CC1=NN(c2cccc(C(=O)O)c2)C(=O)/C1=C\c1ccc(F)cc1	.	.	5.7	.	.	.
c1ccc(-n2c(-c3ccncc3)nnc2N2CCOCC2)cc1	-3.3*	1.0	14.0	1	0.9	5.2
COc1ccc(C(=O)/C=C/Nc2ccccc2Br)cc1OC	.	.	-8.8	.	.	.
CCN(CC)CCCC(C)Nc1cc(O)cc2cccnc12 (stereo unspecified)	.	137.9*	.	.	.	.
O=C(CSc1ccccn1)Nc1nc2ccccc2s1	.	.	1.6	.	.	.
Cc1ccc(OCCc2c(C)n[nH]c2C)c(Cl)c1	.	.	104.7*	.	.	.
O=S(=O)(c1cccc(-c2nnc(-c3ccc(Br)cc3)o2)c1)N1CCCCCC1	124.1	.	7.2	.	0.9	2.5
NC1=NC(=O)/C(=C/c2ccc(-c3cc([N+](=O)[O-])ccc3Cl)o2)S1	.	.	98.9*	.	.	.
Cc1ccc(/C=N\NC(=O)c2ccc(O)cc2)cc1	.	.	10.2	.	.	.
COc1ccc(/C=C/C(=O)Nc2cccc(C(F)(F)F)c2)cc1Br	.	.	-2.3	.	.	.
Cc1cc(OCC(=O)N2CCCC2)ccc1Br	.	.	-23.7	.	.	.
COCCCNS(=O)(=O)c1c(C)cc(C)cc1C	.	.	-4.3	.	.	.
